Laboratory results from PubChem BioAssay (EPA / NIEHS).
Several values for one entry are separate records, joined by “and”; a condition that tells them apart may be missing. Identical values can stand only once. Some compounds were tested as several samples or in several runs, with calls that do not always agree. Activity calls are given as the source filed them. The calls were made as follows: active = hit-call score of the fitted dose curve at least 0.9, where 1 is the maximum; inactive = score below 0.9.

What was measured:
[1] = read-out: Tissue Factor, F3 (gene 2152); assay: BSK_LPS_TissueFactor: BioMAP Diversity Plus: LPS Assay for Tissue Factor Biomarker Activity (AID 2283084); settings: primary human HUVEC with PBMC; actives raise or lower the signal
Method in brief: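 HUVEC/PBMC co-culture, LPS-activated; CD142 ELISA read 24 h post-dose; bidirectional curve fit vs DMSO negative control.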

[2] = read-out: Tumor necrosis factor (Homo sapiens) (UniProt P01375); assay: BSK_LPS_TNFa: BioMAP Diversity Plus: LPS Assay for Tumour Necrosis Factor alpha (TNFa) Biomarker Activity (AID 2283085); settings: primary human HUVEC with PBMC; actives raise or lower the signal
Method in brief: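 Human umbilical vein endothelial cells co-cultured with PBMC and stimulated with LPS. TNFa was measured by ELISA 24 h after chemical dosing, fitted bidirectionally relative to DMSO.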

[3] = read-out: Vascular cell adhesion molecule 1 (VCAM1), VCAM1 (gene 7412); assay: BSK_LPS_VCAM1: BioMAP Diversity Plus: LPS Assay for Vascular cell adhesion molecule 1 (VCAM1) Biomarker Activity (AID 2283086); settings: primary human HUVEC with PBMC; actives raise or lower the signal
Method in brief: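 Human umbilical vein endothelial cells co-cultured with PBMC and stimulated with LPS; VCAM-1 measured by ELISA 24 h after dosing. Bidirectional curve fitting against DMSO baseline; cytotoxicity tracked in parallel by SRB total-protein staining.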

CD38, CD38 (gene 952) = assay: BSK_SAg_CD38: BioMAP Diversity Plus: SAg Assay for CD38 Biomarker Activity (AID 2283087); settings: primary human HUVEC with PBMC; actives raise or lower the signal
Method in brief: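 Human HUVEC plus PBMC co-culture stimulated with superantigen; CD38 measured by ELISA 24 h after chemical dosing. Fluorescence read-out, bidirectional fit against DMSO; cytotoxicity tracked in parallel by SRB and Alamar Blue.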

CD40, CD40 (gene 958) = assay: BSK_SAg_CD40: BioMAP Diversity Plus: SAg Assay for CD40 Biomarker Activity (AID 2283088); settings: primary human HUVEC with PBMC; actives raise or lower the signal
Method in brief: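 HUVEC/PBMC co-culture, 24 h post-dose; CD40 by ELISA, fluorescence intensity; bidirectional fit vs DMSO negative control.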

CD69, CD69 (gene 969) = assay: BSK_SAg_CD69: BioMAP Diversity Plus: SAg Assay for CD69 Biomarker Activity (AID 2283089); settings: primary human HUVEC with PBMC; actives raise or lower the signal;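 as to AC50: cell surface CD69 protein quantified by ELISA with fluorescence detection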
Method in brief: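 ELISA, fluorescence read-out: CD69 on human umbilical vein endothelial cell + PBMC co-culture, 24 h post-dosing. Gain or loss of signal fitted bidirectionally against DMSO baseline.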

[4] = read-out: Monocyte Chemoattractant Protein-1 (MCP1), CCL2 (gene 6347); assay: BSK_SAg_MCP1: BioMAP Diversity Plus: SAg Assay for Monocyte Chemoattractant Protein-1 (MCP1) Biomarker Activity (AID 2283090); settings: primary human HUVEC with PBMC; actives raise or lower the signal
Method in brief: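 MCP-1 levels in the endothelial–PBMC SAg co-culture were quantified by ELISA at 24 h post-dosing; both increases and decreases versus DMSO scored. Cytotoxicity monitored by SRB total protein in parallel cultures.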

[5] = read-out: E-selectin (Homo sapiens) (UniProt P16581); assay: BSK_SAg_Eselectin: BioMAP Diversity Plus: SAg Assay for Eselectin Biomarker Activity (AID 2283091); settings: primary human HUVEC with PBMC; actives raise or lower the signal
Method in brief: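 E-selectin ELISA readout at 24 h post-dosing in human umbilical vein endothelial cell/PBMC co-culture; gain or loss of signal fitted relative to DMSO baseline.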

[6] = read-out: Monokine induced gamma interferon (MIG), CXCL9 (gene 4283); assay: BSK_SAg_MIG: BioMAP Diversity Plus: SAg Assay for Monokine induced gamma interferon (MIG) Biomarker Activity (AID 2283092); settings: primary human HUVEC with PBMC; actives raise or lower the signal
Method in brief: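 ELISA readout of MIG/CXCL9; primary human umbilical vein endothelial cells co-cultured with peripheral blood mononuclear cells; 24 h post-dose; gain/loss fit vs DMSO baseline.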

[7] = BSK_SAg_PBMCCytotoxicity: PBMC Cytotoxicity Assessment in the BioMAP Diversity Plus: SAg Assay (AID 2283093); settings: primary human HUVEC with PBMC;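 also: PBMC viability measured as Alamar Blue reduction fluorescence at 546/580 nm; fitted both ways against DMSO so a hit may be loss or gain of signal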;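 as to AC50: PBMC superantigen activated with SEB plus TSST-1 one hour after compound addition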
Method in brief: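 HUVEC/PBMC co-culture; PBMC exposed to chemical 1 h before SEB and TSST-1 activation (20 ng/mL each), incubated 90 h, then Alamar Blue 6 h, fluorescence 546/580 nm. Bidirectional fit versus DMSO baseline.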

Measured: AC50

Chain of Tumor necrosis factor (Homo sapiens) (P01375 whole entry, looked up): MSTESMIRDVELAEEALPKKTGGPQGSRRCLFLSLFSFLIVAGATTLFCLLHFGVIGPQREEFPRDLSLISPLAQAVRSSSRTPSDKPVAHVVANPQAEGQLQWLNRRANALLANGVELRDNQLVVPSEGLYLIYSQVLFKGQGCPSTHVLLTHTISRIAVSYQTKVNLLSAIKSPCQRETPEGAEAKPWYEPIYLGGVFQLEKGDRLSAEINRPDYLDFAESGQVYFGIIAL
Chain of E-selectin (Homo sapiens) (P16581 whole entry, looked up): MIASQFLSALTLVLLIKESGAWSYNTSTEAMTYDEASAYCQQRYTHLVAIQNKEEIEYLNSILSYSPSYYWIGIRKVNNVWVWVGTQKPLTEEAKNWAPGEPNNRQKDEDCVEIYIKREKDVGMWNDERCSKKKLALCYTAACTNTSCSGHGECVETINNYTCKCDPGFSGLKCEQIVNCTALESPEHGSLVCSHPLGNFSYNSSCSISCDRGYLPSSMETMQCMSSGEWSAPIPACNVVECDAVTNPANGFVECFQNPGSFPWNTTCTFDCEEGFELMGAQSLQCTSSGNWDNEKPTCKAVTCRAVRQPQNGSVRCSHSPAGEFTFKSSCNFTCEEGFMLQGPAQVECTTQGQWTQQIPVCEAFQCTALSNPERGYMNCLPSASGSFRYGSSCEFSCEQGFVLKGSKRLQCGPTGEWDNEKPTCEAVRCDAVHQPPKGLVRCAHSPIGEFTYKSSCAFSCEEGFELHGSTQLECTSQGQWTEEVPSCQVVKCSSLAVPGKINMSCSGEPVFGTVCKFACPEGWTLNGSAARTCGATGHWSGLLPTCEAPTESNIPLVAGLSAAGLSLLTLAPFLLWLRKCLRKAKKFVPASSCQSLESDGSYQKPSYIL

O=C(O)C(F)(F)C(F)(F)C(=O)O
inactive: all assays above

O=C(O)C(F)(F)OC(F)(F)C(F)(F)OC(F)(F)C(=O)O
inactive: all assays above

OCC(F)(F)OC(F)(F)C(F)(F)OC(F)(F)CO
inactive: all assays above

CSC(C)(C)C=NO
inactive: all assays above

CCCCCCCc1ccc(O)cc1
active: [1] 38.1 µM | [2] 30.8 µM | [3] 36.2 µM | CD38, CD38 (gene 952) 35.7 µM | CD40, CD40 (gene 958) 35.6 µM | CD69, CD69 (gene 969) 39.2 µM | [4] 36 µM | [5] 31.6 µM | [6] 37.2 µM | [7] 27.5 µM

CCC1(c2ccccc2)C(=O)N=C(O)NC1=O (stereo unspecified)
inactive: all assays above

CCOc1ccc(C(C)(C)COCc2cccc(Oc3ccccc3)c2)cc1
active: [2] 1.15 µM
inactive: all other assays above

CC(C)(C)c1ccccc1OP(=O)(Oc1ccccc1)Oc1ccccc1
inactive: [1] | [2]
active: [3] 20 µM | CD38, CD38 (gene 952) 30.7 µM | CD40, CD40 (gene 958) 28.3 µM | CD69, CD69 (gene 969) 27.5 µM | [4] 27.7 µM | [5] 20 µM | [6] 34.6 µM | [7] 33.2 µM

CCOS(=O)(=O)OCC
inactive: all assays above

Cc1ccc2c(c1N)C(=O)c1ccccc1C2=O
active: [1] 20 µM | CD38, CD38 (gene 952) 12.6 µM
inactive: all other assays above

OCC(F)(F)OC(F)(F)C(F)(F)OC(F)(F)C(F)(F)OC(F)(F)CO
active: CD38, CD38 (gene 952) 24.3 µM | CD69, CD69 (gene 969) 12.9 µM | [4] 10.3 µM | [5] 38.3 µM and 42.9 µM
inactive: [1] | [2] | [3] | CD38, CD38 (gene 952) | CD69, CD69 (gene 969) | [4] | [6] | [7]

Nc1cc2c3c(c1)C(c1ccccc1)=N[C@@H](NC(=O)c1cccnc1)C(=O)N3CC2
active: [2] 1.46 µM | CD40, CD40 (gene 958) 3.97 µM | CD69, CD69 (gene 969) 0.837 µM | [5] 1.12 µM
inactive: all other assays above

CC(C)(C)OOC(C)(C)C
inactive: all assays above

CCCCC(CC)COC(=O)c1c(Br)c(Br)c(Br)c(Br)c1C(=O)OCC(CC)CCCC (stereo unspecified)
inactive: all assays above

c1cc2c3c(cccc3c1)CC2
inactive: all assays above

O=S1(=O)OCC2C(CO1)C1(Cl)C(Cl)=C(Cl)C2(Cl)C1(Cl)Cl (stereo unspecified)
inactive: all assays above

CCOP(=S)(OCC)SCn1nnc2ccccc2c1=O
active: [5] 15.9 µM
inactive: all other assays above

O=P(OCC(Br)CBr)(OCC(Br)CBr)OCC(Br)CBr (stereo unspecified)
inactive: all assays above

O=C(O)C(F)(OC(F)(F)C(F)(F)C(F)(F)F)C(F)(F)F (stereo unspecified)
inactive: [1] | [2] | [3] | CD38, CD38 (gene 952) | CD69, CD69 (gene 969) | [4] | [5] | [6] | [7]
active: [1] 1.41 µM

[N-]=[N+]=[N-]
inactive: all assays above

O=C(O)C=CC(F)(C(F)(F)F)C(F)(F)F
inactive: all assays above

OCC(F)(F)OC(F)(F)C(F)(F)OC(F)(F)C(F)(F)OC(F)(F)F
inactive: [1] | [3] | CD38, CD38 (gene 952) | [6]
active: [1] 49.8 µM | [2] 50.8 µM and 53.5 µM | [3] 42.8 µM | CD38, CD38 (gene 952) 48.8 µM | CD69, CD69 (gene 969) 24.4 µM and 45.7 µM | [4] 45.9 µM and 24.8 µM | [5] 39.4 µM and 45.2 µM | [7] 15.3 µM and 21.2 µM

Nc1ccc2ccccc2c1
active: [5] 4.16 µM
inactive: all other assays above

ClC(Cl)=C(c1ccc(Cl)cc1)c1ccccc1Cl
active: [1] 20 µM | [2] 31.7 µM | [3] 32.9 µM | CD38, CD38 (gene 952) 20 µM | CD40, CD40 (gene 958) 20 µM | CD69, CD69 (gene 969) 14.6 µM | [4] 25.9 µM | [5] 20 µM | [6] 20 µM | [7] 10.9 µM

ClC(Cl)(Cl)c1ccccc1
inactive: all assays above

CC(O)C(F)(F)C(F)(F)F (stereo unspecified)
inactive: [1] | [2] | [3] | CD38, CD38 (gene 952) | CD69, CD69 (gene 969) | [4] | [5] | [6] | [7]
active: [1] 5.95 µM

COC(=O)C(F)(F)C(F)(F)OC(F)(C(F)(F)F)C(F)(F)OC(F)=C(F)F (stereo unspecified)
active: CD38, CD38 (gene 952) 0.864 µM
inactive: [1] | [2] | [3] | CD38, CD38 (gene 952) | CD40, CD40 (gene 958) | CD69, CD69 (gene 969) | [4] | [5] | [6] | [7]

O=C(O)C1C(C(=O)O)C2(Cl)C(Cl)=C(Cl)C1(Cl)C2(Cl)Cl (stereo unspecified)
inactive: all assays above

CN(C)C(=O)Cl
inactive: all assays above

COP(N)(=S)OC
inactive: all assays above

Cc1cccc(N)c1
not listed: CD40, CD40 (gene 958)
inactive: all other assays above

ClC(Cl)c1ccccc1
not listed: CD40, CD40 (gene 958)
inactive: all other assays above

O=[N+]([O-])c1ccccc1
inactive: all assays above

N#Cc1c(-c2ccc(Cl)cc2)[nH]c(C(F)(F)F)c1Br
active: [2] 0.016 µM | [3] 3.97 µM | CD38, CD38 (gene 952) 0.343 µM | CD40, CD40 (gene 958) 0.34 µM | CD69, CD69 (gene 969) 0.472 µM | [4] 1.53 µM | [5] 0.267 µM | [6] 2.85 µM | [7] 5.4 µM
inactive: [1]

Cc1ccc(O)cc1C
not listed: CD40, CD40 (gene 958) | [7]
inactive: all other assays above

COCCOCCO
inactive: all assays above

COP(=O)(O)OC
active: [5] 0.0643 µM
inactive: all other assays above

O=P(Oc1ccccc1)(Oc1ccccc1)Oc1ccccc1
inactive: [1] | [7]
active: [2] 3.97 µM | [3] 20 µM | CD38, CD38 (gene 952) 31.7 µM | CD40, CD40 (gene 958) 25.9 µM | CD69, CD69 (gene 969) 31.6 µM | [4] 29 µM | [5] 33.7 µM | [6] 31.3 µM

CCCCOCCOP(=O)(OCCOCCCC)OCCOCCCC
inactive: all assays above
